Screening results deposited in PubChem BioAssay by National Center for Advancing Translational Sciences (NCATS).
The entries come from a sample that favours hits as a whole.
Pf Dd2 growth – qHTS Primary assay for Inhibitors of Plasmodium falciparum Dd2 growth in vitro; P. falciparum Dd2 growth, SYBR Green, 72 h; Potency, µM (titrated, usually from 28.9 µM), usual class: inhibitors; 120,000 compounds, 4.3% hits; active = well fitted inhibition curve with a large enough effect; note: nearly all actives have a fitted effect of over 65% in size
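Readout: SYBR Green fluorescence, 485 nm excitation, 535 nm emission, after ~16 h lysis at 37C. Before that, Dd2-infected red cells (2.5% hematocrit) grew 72 h with compound, 29 uM top final concentration.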
A number is an active result; . = inactive.

SMILES	Pf Dd2 growth
CC(C)C(=O)NCC1CN(Cc2ccccc2)C(=O)c2c(ccnc2-c2ccc(OCC(=O)O)cc2)O1 (stereo not drawn)	1.12µM
O=C(NCc1ccccc1)N1Cc2[nH]cnc2C[C@H]1c1nc(-c2ccc3c(c2)OCO3)no1	.
CCCCN(C)CCCNC(=O)c1ccc2nc(N3CCCCC3)sc2c1	8.9µM
Cc1nc(CCNS(=O)(=O)c2c(C)noc2C)no1	.
O=C(CC1CCCCN(Cc2ccccc2)C1=O)Nc1ccc(F)cc1F (stereo not drawn)	.
Cc1ccc(C(=O)c2c(N)c(C(=O)Nc3ccccc3Cl)c3ccccn23)cc1	.
COc1ccc(-c2cn3c(n2)CO[C@@H](CNC(=O)C(C)(C)C)C3)cc1	.
O=C(NCCCN1CCCC1=O)C1Cn2cccc2C(=O)N1Cc1cccnc1 (stereo not drawn)	.
Cc1c(Cl)cccc1NC(=O)Cn1cccc1-c1nc(-c2ccccc2)no1	.
Cc1ccc(NS(=O)(=O)c2ccccc2)c(=O)n1CC(=O)N(C)C	.
CCOc1ccc(NC(=O)C2CCCN(c3nnc(C)c4c(C)n(-c5ccccc5)nc34)C2)cc1 (stereo not drawn)	.
Cc1ccncc1C(=O)N1CCN(C(=O)N2CC3CC(C2)[C@H]2CCCC(=O)N2C3)CC1 (stereo partly drawn)	.
Cc1ccc(C2Cn3cnc(C(=O)N4CCC(C(=O)NC5CCCCC5)CC4)c3CO2)cc1 (stereo not drawn)	.
CN1CCOc2c(C(=O)NCc3cnn(C)c3)cc(-c3ccc(CO)cc3)cc21	.
Cc1cc(CNC(=O)[C@@H]2CCC[C@@H](NC(=O)C3CCOCC3)CN(C)C(=O)C2)no1	.
COc1ccc(NC(=O)N2CCc3c(C(=O)NC(C)C)cccc32)cc1	.
CC(=O)Nc1nc2n(n1)C(c1ccc(F)cc1)C=C(c1ccc(Cl)cc1)N2 (stereo not drawn)	10µM
CCCC(=O)Nc1nc2c(s1)CC(C(C)(C)C)CC2 (stereo not drawn)	13µM
CCOc1ccc(C(=O)c2cn(Cc3ccccc3OC)c3cc4c(cc3c2=O)OCCO4)cc1	.
CSc1ccc(Cn2nnc(C(=O)Nc3ccc(C)cc3Cl)c2N)cc1	.
O=C(Cc1ccc(Cl)cc1)NCCc1csc2nc(-c3ccccc3F)nn12	.
Cc1ccc(-c2nnc(C3CN(C(=O)c4ccn[nH]4)CC34CCOCC4)o2)cc1 (stereo not drawn)	.
O[C@H]1[C@H](NCc2ccc(-c3ccccc3)cc2)[C@H]2CO[C@H](O2)[C@@H]1Sc1ccccc1	.
Cc1cccnc1CN(C)c1cc(C2CC(O)C2)ncn1 (stereo not drawn)	.
COCCCNC(=O)c1ccc(C)c(-n2c(C)nc3cccnc32)c1	.
SMILES	Pf Dd2 growth
CN1CCC2(C1)CN(CC1CC1)c1ccc(C(=O)NC3CCC3)cc12 (stereo not drawn)	.
COc1ccccc1OCC(=O)c1ccc2c(c1)N(CCCC(=O)NCC1CC1)C(=O)CO2	.
CC(C)c1cc(C(=O)NC(C)c2ccccc2-n2cccn2)nc2ncnn12 (stereo not drawn)	.
Cn1nnnc1SCCNCc1ccccc1Cl	.
COc1cccc(CN2C(=O)OC3(CCN(Cc4ccc(F)cc4)CC3)C2(C)c2cccnc2)c1 (stereo not drawn)	0.79µM
Cn1cnc(S(=O)(=O)N2CCCC(Cc3nncn3CC3CC3)C2)c1 (stereo not drawn)	.
CCc1ccc(CNC(=O)Cn2nc(-c3ccc(Cl)cc3)ccc2=O)cc1	.
COc1ccc2c(CNC3CCCCCC3)c(C(=O)O)n(Cc3cccc(F)c3)c2c1	.
Nc1nc(CCC(=O)N2CC[C@@H](NC(=O)c3cccnc3)[C@H](O)C2)cs1	.
O=C(NCc1cccs1)c1ccc2c(c1)n(Cc1cccc(F)c1)c(=O)c1ccnn12	5.62µM
O=C(Nc1ccc(Cl)cc1Cl)c1cnn2c1CN(C(=O)OCc1ccccc1)CC2	.
NC(=O)c1cccc(-c2n[nH]c3c2CC(=O)N(Cc2ccccc2F)C3)c1	.
Cc1cnc(C)c(-c2cc(O)c3c(c2)CN(CCCn2cnnn2)CCO3)n1	.
COc1ccc(-c2ccc3nc(-c4ccccc4)oc3c2)c(OC)c1OC	.
COc1ccccc1CNC(=O)c1ccc(-c2nc(CN3CCc4ccccc43)c(C)o2)cc1	10µM
COc1ccccc1NC(=O)C1=C(C)Nc2nc3ccccc3n2C1c1cccc(OC)c1OC (stereo not drawn)	.
c1cc(CN2CCC(Oc3nccnc3N3CCOCC3)C2)ccn1 (stereo not drawn)	.
COc1cccc(NS(=O)(=O)c2cc3c4c(c2)C(C)C(=O)N4CCC3)c1 (stereo not drawn)	.
Cc1ccn2c(=O)cc(COc3ccc(NC(=O)c4ccccc4F)cc3)nc2c1	.
COc1ccc(CNC(=O)c2ccc3c(c2)N(Cc2ccccc2)C(=O)c2ccccc2S3=O)cc1 (stereo not drawn)	.
CCOC(=O)C1=CN(CC(=O)Nc2c(C)cccc2CC)S(=O)(=O)N=C1C	.
COCCN1C(=O)CCc2cc(NC(=O)CCc3ccccc3)ccc21	.
CCC(=O)Nc1ccccc1-c1nc2ccccc2n(C(CC)C(=O)Nc2cccc(Cl)c2)c1=O (stereo not drawn)	.
